In PubChem BioAssay (EPA / NIEHS) one finds outcome and AC50 data, which are given here for 15 compounds.

Active and inactive are the calls of the source. How the source made its calls: active means hit-call score of the fitted dose curve at least 0.9, where 1 is the maximum; inactive means score below 0.9.

A word on the AC50: it is the concentration at which the activity in the assay is half-maximal.

The nature of the first experiment: APR_HepG2_MicrotubuleCSK_72hr: Apredica 72-hour HepG2 Assay for Microtubule CSK Stabilty (AID 2282919). The following applies: HepG2 microtubule cytoskeleton, high-content imaging, actives raise or lower the signal. In outline: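 Read-out is tubulin fluorescence intensity from high-content imaging of HepG2 cells, with nuclei identified by Hoechst 33342. Treatment lasts 72 h at 0.39–200 uM, and curves are fitted bidirectionally against the DMSO negative control.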
As for `CN(Cc1cnc2nc(N)nc(N)c2n1)c1ccc(C(=O)N[C@@H](CCC(=O)O)C(=O)O)cc1`, the outcome was inactive.

`O=C1NS(=O)(=O)c2ccccc21`: the outcome was inactive.

With `CCCCCCCCCCCCOS(=O)(=O)O`, the result was inactive.

Regarding `Cc1[nH]nc2c1N=C(c1ccccc1Cl)c1cc([N+](=O)[O-])ccc1N2`, the compound was called inactive.

Turning to `CCCCC=O`, the call was inactive.

With `N=C(N)c1ccc(OCCCCCOc2ccc(C(=N)N)cc2)cc1`, the result was inactive.

Consider `CCCCCCCCCCCCCCC`, for which the call was inactive.

The nature of another experiment: APR_HepG2_P-H2AX_24hr: Apredica 24-hour HepG2 Assay for H2AX Phosphorylation (AID 2282920). The following applies: high-content imaging, actives raise or lower the signal. In outline: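 HepG2 cells dosed 24 h at 0.39–200 uM (10 points, duplicate, 0.5% DMSO final). Formaldehyde-fixed and permeabilized, then immunostained for phospho-H2A.x with Hoechst. Fluorescence quantified by high-content imaging, fitted bidirectionally versus DMSO.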
Regarding `CN(Cc1cnc2nc(N)nc(N)c2n1)c1ccc(C(=O)N[C@@H](CCC(=O)O)C(=O)O)cc1`, the compound was called inactive.

With `O=C1NS(=O)(=O)c2ccccc21`, the compound was classed as inactive.

As for `CCCCCCCCCCCCOS(=O)(=O)O`, the compound was classed as inactive.

For the compound `Cc1[nH]nc2c1N=C(c1ccccc1Cl)c1cc([N+](=O)[O-])ccc1N2`, the AC50 was 24.9 µM (active).

Regarding `CCCCC=O`, the result was inactive.

With `CN(C)CCOC(c1ccccc1)c1ccccc1`, the call was inactive.

Consider `N=C(N)c1ccc(OCCCCCOc2ccc(C(=N)N)cc2)cc1`, for which the AC50 was 39.7 µM (active).

On to `CCCCC(CC)C(=O)O` (configuration not stated), for which the compound was called inactive.

`O=C(c1ccccc1)c1ccccc1`: the call was inactive.

With `O=C(CCCN1CCC(O)(c2ccc(Cl)cc2)CC1)c1ccc(F)cc1`, the AC50 was 100 µM (active).

Regarding `CCCCCCCCCCCCCCC`, the compound was called inactive.

In the case of `CCCCc1oc2ccccc2c1C(=O)c1cc(I)c(OCCN(CC)CC)c(I)c1`, the AC50 was 51.7 µM (active).

Turning to `CS(=O)(=O)c1ccc([C@@H](CC2CCCC2)C(=O)Nc2cnccn2)cc1Cl`, the call was inactive.

For `CC(=O)Nc1ccc(O)cc1`, the compound was called inactive.

For `OCC(CO)(CBr)CBr`, the compound was called inactive.

The nature of the next experiment: APR_HepG2_StressKinase_72hr: Apredica 72-hour HepG2 Assay for Stress Kinase (AID 2282921). The following applies: HepG2 stress kinase (phospho-c-Jun) imaging, actives raise or lower the signal. The gist of the method: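 HepG2 cells treated 72 hr with 0.39–200 uM compound, 0.5% v/v DMSO, duplicate wells. After formaldehyde fixation and Triton permeabilization, stained with anti-phospho-c-Jun (1:500) and Cy3 secondary, imaged at 20x. Fitted in both directions against DMSO.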
As for `CN(Cc1cnc2nc(N)nc(N)c2n1)c1ccc(C(=O)N[C@@H](CCC(=O)O)C(=O)O)cc1`, the call was inactive.

Regarding `CCCCCCCCCCCCOS(=O)(=O)O`, the call was inactive.

`Cc1[nH]nc2c1N=C(c1ccccc1Cl)c1cc([N+](=O)[O-])ccc1N2`: the half-maximal activity concentration (AC50) is 11.7 µM (active).

Take `CCCCC=O`: the compound was classed as inactive.

With `CN(C)CCOC(c1ccccc1)c1ccccc1`, the compound was classed as inactive.

Regarding `N=C(N)c1ccc(OCCCCCOc2ccc(C(=N)N)cc2)cc1`, the compound was classed as inactive.

Regarding `CCCCC(CC)C(=O)O` (configuration not stated), the call was inactive.

In the case of `O=C(c1ccccc1)c1ccccc1`, the result was inactive.

As for `O=C(CCCN1CCC(O)(c2ccc(Cl)cc2)CC1)c1ccc(F)cc1`, the AC50 is 42.5 µM (active).

Consider `CCCCCCCCCCCCCCC`, for which the call was inactive.

As to `CCCCc1oc2ccccc2c1C(=O)c1cc(I)c(OCCN(CC)CC)c(I)c1`, the call was inactive.

For the compound `CS(=O)(=O)c1ccc([C@@H](CC2CCCC2)C(=O)Nc2cnccn2)cc1Cl`, the outcome was inactive.

As to `CC(=O)Nc1ccc(O)cc1`, the call was inactive.

`OCC(CO)(CBr)CBr`: the result was inactive.

A further experiment can be described thus: APR_HepG2_StressKinase_24hr: Apredica 24-hour HepG2 Assay for Stress Kinase (AID 2282922). The following applies: HepG2 stress kinase (phospho-c-Jun) imaging, actives raise or lower the signal. In outline:
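HepG2, 24 hr dosing, 0.39–200 uM in duplicate, 0.5% DMSO; formaldehyde fix (3.7%), 0.5% Triton X-100; anti-phospho-c-Jun + Cy3 secondary, Hoechst counterstain; ArrayScan imaging; bidirectional curve fit vs DMSO baseline.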
Take `CN(Cc1cnc2nc(N)nc(N)c2n1)c1ccc(C(=O)N[C@@H](CCC(=O)O)C(=O)O)cc1`: the outcome was inactive.

In the case of `CCCCCCCCCCCCOS(=O)(=O)O`, the compound was classed as inactive.

With `Cc1[nH]nc2c1N=C(c1ccccc1Cl)c1cc([N+](=O)[O-])ccc1N2`, the AC50 is 19.8 µM (active).

Regarding `CCCCC=O`, the outcome was inactive.

Consider `CN(C)CCOC(c1ccccc1)c1ccccc1`, for which the outcome was inactive.

`N=C(N)c1ccc(OCCCCCOc2ccc(C(=N)N)cc2)cc1`: the call was inactive.

Consider `CCCCC(CC)C(=O)O` (configuration not stated), for which the call was inactive.

Take `O=C(c1ccccc1)c1ccccc1`: the call was inactive.

For `O=C(CCCN1CCC(O)(c2ccc(Cl)cc2)CC1)c1ccc(F)cc1`, the AC50 was 103 µM (active).

With `CCCCCCCCCCCCCCC`, the compound was classed as inactive.

Regarding `CCCCc1oc2ccccc2c1C(=O)c1cc(I)c(OCCN(CC)CC)c(I)c1`, the AC50 is 58.2 µM (active).

`CS(=O)(=O)c1ccc([C@@H](CC2CCCC2)C(=O)Nc2cnccn2)cc1Cl`: the result was inactive.

Take `CC(=O)Nc1ccc(O)cc1`: the compound was classed as inactive.

Turning to `OCC(CO)(CBr)CBr`, the call was inactive.

A short description of the next experiment: APR_HepG2_p53Act_72hr: Apredica 72-hour HepG2 Assay for p53 Activation (AID 2282923).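 Further: average cellular p53 protein immunofluorescence intensity in HepG2 cells.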 The conditions noted are these: high-content imaging, actives raise or lower the signal. The gist of the method: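 HepG2 cells exposed 72 h to 0.39–200 uM in 0.5% DMSO, duplicates. Fixed, permeabilized cells immunostained for p53 (Cy5) with Hoechst; imaged at 20x, fluorescence analyzed bidirectionally against DMSO.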
In the case of `O=C(c1ccccc1)c1ccccc1`, the AC50 is 0.304 µM (active).

For the compound `O=C(CCCN1CCC(O)(c2ccc(Cl)cc2)CC1)c1ccc(F)cc1`, the concentration at half-maximal activity (AC50) was 37.3 µM (active).

Consider `CCCCc1oc2ccccc2c1C(=O)c1cc(I)c(OCCN(CC)CC)c(I)c1`, for which the AC50 was 75.5 µM (active).

For `CS(=O)(=O)c1ccc([C@@H](CC2CCCC2)C(=O)Nc2cnccn2)cc1Cl`, the compound was called inactive.

The nature of a further experiment: APR_HepG2_MitoMass_72hr: Apredica 72-hour HepG2 Assay for Mitochondrial Mass (AID 2282924).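 Further: MitoTracker Red CMXRos stain intensity per cell imaged as mitochondrial mass.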 The conditions noted are these: high-content imaging, actives raise or lower the signal. In outline:
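HepG2, 72 hr cmpd, 10 conc 0.39–200 uM in dup, DMSO 0.5% v/v. MitoTracker Red CMXRos 250 nM 30 min pre-fix; formaldehyde 3.7% fix 30 min RT. HCS imaging, gain/loss fit vs DMSO.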
As for `CN(Cc1cnc2nc(N)nc(N)c2n1)c1ccc(C(=O)N[C@@H](CCC(=O)O)C(=O)O)cc1`, the outcome was inactive.

Take `O=C1NS(=O)(=O)c2ccccc21`: the result was inactive.

Consider `CCCCCCCCCCCCOS(=O)(=O)O`, for which the result was inactive.

`Cc1[nH]nc2c1N=C(c1ccccc1Cl)c1cc([N+](=O)[O-])ccc1N2`: the AC50 is 0.248 µM (active).

For `CCCCC=O`, the result was inactive.

For `CN(C)CCOC(c1ccccc1)c1ccccc1`, the result was inactive.

In the case of `N=C(N)c1ccc(OCCCCCOc2ccc(C(=N)N)cc2)cc1`, the half-maximal activity concentration (AC50) is 11.3 µM (active).

Regarding `O=C(c1ccccc1)c1ccccc1`, the call was inactive.

For `O=C(CCCN1CCC(O)(c2ccc(Cl)cc2)CC1)c1ccc(F)cc1`, the AC50 is 30.8 µM (active).

In the case of `CCCCCCCCCCCCCCC`, the compound was classed as inactive.

In the case of `CCCCc1oc2ccccc2c1C(=O)c1cc(I)c(OCCN(CC)CC)c(I)c1`, the concentration at half-maximal activity (AC50) was 52.6 µM (active).

On to `CS(=O)(=O)c1ccc([C@@H](CC2CCCC2)C(=O)Nc2cnccn2)cc1Cl`, for which the compound was called inactive.

Consider `CC(=O)Nc1ccc(O)cc1`, for which the compound was classed as inactive.
